Reference: PubChem BioAssay (NCATS)
Active and inactive are the calls of the source. The call rests on the fitted dose curve; in most records, active means well fitted curve in the direction sought with a large enough effect; inconclusive means small, poorly fitted or top-dose-only effect, or another doubt; inactive means no such curve, though single readings can be large or run the other way.

Assay: Validation qHTS assay for inhibitors of Activation Induced Cytidine Deaminase (AID): UDG Counterscreen signal (AID 1347427); further: 0% is about no effect
Settings: biochemical UDG counterscreen, fluorescence signal; series mostly up to 115 µM; activity, negative = inhibition: at the top concentration
Text: Assay Provider (PI) Patricia Gearhart Ph.D.
National Institute on Aging
National Institute of Health (NIH), Bethesda, MD
Assay Provider (PI) Rahul Kohli Ph.D.
Perelman School of Medicine
University of Pennsylvania, Philadelphia, PA
Activation-Induced Deaminase (AID) is a cytosine deaminase which converts cytosine into uracil within stretches of ssDNA. The presence of uracil in DNA initiates a cascade of mutagenic DNA repair to introduce point mutations and DNA double strand breaks. Specific targeting of AID to the immunoglobulin heavy chain loci (Igh) promotes mutagenesis in the antibody variable region for somatic hypermutation (SHM) or switch regions leading to class switch recombination (CSR). However, AID also plays a role in accumulating unnecessary mutations across the genome. Mis-targeting of AID results in the initiation of tumor development and leads to greater drug resistance among cancer cells when continually expressed. To identify an AID inhibitor, a small molecule library will be screened in collaboration with NCATS core facility at NIH. To confirm biological function, inhibitors will be examined in an in vitro murine B-cell activation assay and subsequent secondary validation screens. Top molecules will be further screened to identify inhibitory efficacy against a wild type primary splenocytes assay. Using these approaches, we hope to identify a small molecule with great efficacy and low toxicity for use as a molecular probe to further characterize AID's intricacies, or even as a therapeutic.
A FRET based analysis of cytosine deamination, was developed to identify potential inhibitors of AID catalytic activity. This screen has two signal output, Read 1 evaluates the AID inhibition response. The second readout (Read 2) evaluates UDG response and is uses as a counterscreen to exclude false positive inhibitors. Inhibition in AID and inactivity in the UDG signal is the desired outcome for this assay.
SEQUENCE No. (e.g., 1, 2, 3, etc.); […] (e.g., Cells, Incubation, Reagent, etc.); VALUE; DESCRIPTION
1a; Reagent; 3 uL; [4/3x] 1 uM AID/2.67 U/mL UDG
1b; Reagent; 3 uL; 2 U/mL UDG
1c; Reagent; 3 uL; 1 uM AID
2a; Compound; 46 nL; Follow-up plates (0.64 uM - 10 mM)
2b; Control; 46 nL; ATA ([…] - 10 mM)
3; Time; 10 min; incubation at room temperature
5; Time; 4 hr; incubation at room temperature
6; Reagent; 4 uL; [2x] 250 mM NaOH
7; Time; 15 sec; centrifuge at 1000 rpm
8; Time; 30 min; incubation at room temperature
9a; Detection; fluorescence (Read 1: AID); EnVision (PerkinElmer) plate reader, 540 excitation and 590 emission filters
9b; Detection; fluorescence (Read 2: UDG); EnVision (PerkinElmer) plate reader, 560 excitation and 665 emission filters
NOTES (numbers refer to sequence above)
1a; Reagents were dispensed in a medium-binding black solid-bottom Greiner plates (789176F) using a BioRptr liquid dispenser. Dispense 3 uL of [4/3x] 1 uM AID (provided by Kohli lab) and [4/3x] 2 U/mL UDG (NEB M0280L) into columns 1, 2, 5 to 48.
1b; Dispense 3 uL of [4/3x] 2 U/mL UDG into column 3.
1c; Dispense 3 uL of [4/3x] 1 uM AID into column 4.
2b; 10 mM Aurintricarboxylic Acid (Sigma A1895) (ATA, 8-point, n = 2, 1:2.5 dilution in column 2) double pin-transferred (Dip Factor = 2) using the Kalypsys (Wako USA) pintool equipped with a 1536 pinhead for a [final] range of 186 nM - 114 uM.
3; Room temperature incubation.
4; Dispense 1 uL of substrate mixture from the Kohli lab [4x] […] DJC20 and [4x] 250 nM DJC23 into columns 1 to 48 .
5; Room temperature incubation.
6; Dispense 4 uL of substrate mixture [2x] 250 mM NaOH into columns 1 to 48.
7; Centrifugation step to remove bubbles.
8; Room temperature incubation
9a; Fluorescence signal (column label AID) was read using the EnVision plate reader. Excitation filter = 540(8) nm, barcode = 311; Emission filter = 590(20) nm, barcode = 217; Mirror = D555, barcode = 405.
9b; Fluorescence signal (column label UDG) was read using the EnVision plate reader. […]

Q: With `CC[C@H](NC(=O)c1c(C)c(-c2ccccc2)nc2ccccc12)c1ccccc1` as the compound, how does the “activity, negative = inhibition” value read?
A: Its value is 1.3% (inactive).

Q: With `CC(C)[C@@H]1CC[C@@H](C)C[C@@H]1P(=O)(c1ccccc1)c1ccccc1` as the compound, how does the “activity, negative = inhibition” value read?
A: Its value is 2.22% (inactive).

Q: With `Cc1ccc2c(c1)C(N1CCN(C)CC1)=Nc1cccnc1N2` as the compound, how does the “activity, negative = inhibition” value read?
A: Its value is 6.43% (inactive).

Q: With `Cn1cc(C(=O)OCC2CCN(CCNS(C)(=O)=O)CC2)c2ccccc21` as the compound, how does the “activity, negative = inhibition” value read?
A: Its value is 11% (inactive).

Q: For `CCCCCCCCCCCCCCSCC(=O)O`, which “activity, negative = inhibition” value is on record?
A: Its value is 9.47% (inactive).

Q: With `Cn1c(=O)c2[nH]c(-c3ccc(S(=O)(=O)O)cc3)nc2n(C)c1=O` as the compound, how does the “activity, negative = inhibition” value read?
A: The value was 10.5% (inactive).

Q: With `O=c1onc2n1-c1cc(Br)ccc1OC2` as the compound, how does the “activity, negative = inhibition” value read?
A: Its value is 7.43% (inactive).

Q: For `COc1cc(C(O)C(=O)O)ccc1O` (stereo not given), which “activity, negative = inhibition” value is on record?
A: The value was 11.1% (inactive).

Q: Which “activity, negative = inhibition” value does the source give for `O=C(O)C1=CCCN(CCON=C(c2ccccc2)c2ccccc2)C1` here?
A: The value was -3.95% (inactive).

Q: Which “activity, negative = inhibition” value does the source give for `N[C@@H](CCCC(=O)O)C(=O)O` here?
A: The value was 14.4% (inactive).

Q: With `OC[C@H]1NC[C@@H](O)[C@@H]1O` as the compound, how does the “activity, negative = inhibition” value read?
A: Its value is 9.42% (inactive).

Q: With `CC(N)=NCCCC[C@@H](N)C(=O)O` as the compound, how does the “activity, negative = inhibition” value read?
A: The value was 9.63% (inactive).

Q: For `NC(=O)CC[C@H](N)C(=O)O`, which “activity, negative = inhibition” value is on record?
A: The value was 3% (inactive).

Q: With `NCC(O)(CS(=O)(=O)O)c1ccc(Cl)cc1` (stereo not given) as the compound, how does the “activity, negative = inhibition” value read?
A: The value was 2.68% (inactive).

Q: For `CC1=C(C(=O)O)N2C(=O)[C@@H](NC(=O)C(N)C3=CCC=CC3)[C@H]2SC1` (stereo not given in full), which “activity, negative = inhibition” value is on record?
A: Its value is 9.36% (inactive).

Q: With `O=[N+]([O-])c1cccc2cn[nH]c12` as the compound, how does the “activity, negative = inhibition” value read?
A: Its value is 13.1% (inactive).

Q: Which “activity, negative = inhibition” value does the source give for `CN[C@H](CC(=O)O)C(=O)O` here?
A: The value was 6.71% (inactive).

Q: Which “activity, negative = inhibition” value does the source give for `CN(C)C(=O)/N=N/C(=O)N(C)C` here?
A: The value was 4.07% (inactive).

Q: With `Nc1ccc(N2C(=O)c3ccccc3C2=O)c(Cl)c1` as the compound, how does the “activity, negative = inhibition” value read?
A: Its value is 2.28% (inactive).

Q: With `CCCOC(=O)c1c(-c2ccccc2)nc(CC)c(C(=O)SCC)c1CCC` as the compound, how does the “activity, negative = inhibition” value read?
A: Its value is -3.02% (inactive).

Q: Which “activity, negative = inhibition” value does the source give for `Cc1ccccc1/C=C/C1=NCCN1` here?
A: Its value is 4.95% (inactive).

Q: Which “activity, negative = inhibition” value does the source give for `c1ccc(C(NCc2cccnc2)(c2ccccc2)c2ccccc2)cc1` here?
A: Its value is 6.52% (inactive).

Q: With `O=C(OCCN1CCOCC1)C1(c2ccccc2)CCCCC1` as the compound, how does the “activity, negative = inhibition” value read?
A: Its value is 12% (inactive).

Q: With `CCN(c1nc(N)c(C(=O)N=C(N)N)nc1Cl)C(C)C` as the compound, how does the “activity, negative = inhibition” value read?
A: The value was 11.1% (inactive).

Q: With `N#CC(=C(\N)Sc1ccccc1N)/C(C#N)=C(/N)Sc1ccccc1N` as the compound, how does the “activity, negative = inhibition” value read?
A: The value was 6.03% (inactive).

Q: Which “activity, negative = inhibition” value does the source give for `Cn1c(=O)c2c(nc(/C=C/c3cccc(Cl)c3)n2C)n(C)c1=O` here?
A: Its value is -5.83% (inactive).

Q: For `O=C(O)c1ccccc1Nc1cccc(OCc2ccc3ccccc3n2)c1`, which “activity, negative = inhibition” value is on record?
A: Its value is 7.03% (inactive).

Q: For `N[C@H](C(=O)O)[C@H](Cc1ccccc1)C(=O)O`, which “activity, negative = inhibition” value is on record?
A: Its value is 3.88% (inactive).

Q: Which “activity, negative = inhibition” value does the source give for `CCCC(=O)NCCc1c2n(c3ccc(OC)cc13)CCCc1ccccc1-2` here?
A: The value was -3.49% (inactive).

Q: With `O=c1[nH]ccc2c(O)cccc12` as the compound, how does the “activity, negative = inhibition” value read?
A: The value was 9.65% (inactive).

Q: For `N#Cc1cc2nc(O)c(O)nc2cc1[N+](=O)[O-]`, which “activity, negative = inhibition” value is on record?
A: The value was 5.94% (inactive).

Q: With `CC1CCN(CC[C@H]2CCCN2S(=O)(=O)c2cccc(O)c2)CC1` as the compound, how does the “activity, negative = inhibition” value read?
A: Its value is 9.37% (inactive).

Q: With `Fc1ccc(CN(C2=NCCN2)c2c(Cl)cccc2Cl)cc1` as the compound, how does the “activity, negative = inhibition” value read?
A: The value was 1.44% (inactive).

Q: Which “activity, negative = inhibition” value does the source give for `CC(=O)O[C@H]1CC2(C)[C@@H](C[C@@H](O)[C@H]3[C@@]4(C)CC[C@@H](O)[C@@H](C)[C@@H]4CC[C@@]32C)C1=C(CCC=C(C)C)C(=O)O` (stereo not given in full) here?
A: The value was 3.42% (inactive).

Q: With `CC[n+]1c(/C=C/C=C2/N(C)c3ccccc3C2(C)C)sc2ccccc21` as the compound, how does the “activity, negative = inhibition” value read?
A: Its value is -3.04% (inactive).

Q: With `C=CCNc1ncnc2ccc(Br)cc12` as the compound, how does the “activity, negative = inhibition” value read?
A: The value was 5.92% (inactive).

Q: Which “activity, negative = inhibition” value does the source give for `O=c1ccn([C@@H]2O[C@H](COP(=O)(O)OP(=O)(O)O)[C@@H](O)[C@H]2O)c(=O)[nH]1` here?
A: The value was 10.6% (inactive).

Q: With `COc1cc(CNC(=O)CCCCCCC(C)C)ccc1O` as the compound, how does the “activity, negative = inhibition” value read?
A: The value was 1.27% (inactive).

Q: Which “activity, negative = inhibition” value does the source give for `CC#CCOC(=O)c1c(C)nc2sc3c(c2c1N)CCC(O)C3` (stereo not given) here?
A: The value was -3.78% (inactive).

Q: With `c1ccc(C2CN3CCSC3=N2)cc1` (stereo not given) as the compound, how does the “activity, negative = inhibition” value read?
A: Its value is -6.41% (inactive).
